# Test results reported in PubChem BioAssay (Tox21).
# Several values for one entry are separate records, joined by “and”; a condition that tells them apart may be missing. Identical values can stand only once. Records with an inconclusive call do not appear. Where a call stands in place of a potency, no number is given. Some structures have more than one record in an assay (separate samples or runs), and their calls can disagree. Activity calls are given as the source filed them. Calls follow the shape of the dose curve; as a rule, active = well fitted activation curve with a large enough effect in the repeat runs; inconclusive = weak or mixed curves; inactive = flat fitted curve, though single readings scatter.
# Assay: A CellTox Green Cytotoxicity Assay to monitor cytotoxicity in HepG2 cells - 40 hour (AID 1224879); also: nearly all actives have a fitted effect of over 40% in size
# Details: CellTox Green fluorescence; series mostly up to 76.8 µM
# Source text: National Center for Advancing Translational Sciences [NCATS]
# NIH Chemical Genomics Center [NCGC]
# U.S. Environmental Protection Agency [EPA]
# National Institutes of Environmental Health Sciences [NIEHS]
# National Toxicology Program [NTP]
# Cell-based models are critical for drug discovery. Determining the natural cytotoxic effects resulting from test compounds is an essential research activity. A CellTox Green Cytotoxicity Assay to monitor cytotoxicity in real time of continues cell culture during 40 hours of the compound treatment was used to screen Tox21 10K library compounds in HepG2 cells. CellTox Green Cytotoxicity Assay is a nonlytic, homogeneous, biofluorescent method to measure cytotoxicity in cell culture after experimental manipulation. The assay system uses a proprietary asymmetric cyanine dye that is excluded from viable cells but preferentially stains the dead cell's DNA. […] Viable cells produce no appreciable increases in fluorescence. Therefore, the fluorescence signal produced by the binding interaction with dead cell DNA is proportional to cytotoxicity.
# The mixture of HepG2 cell suspension and reagents were dispensed at 600cells/6 ul/well in 1536-well tissue culture treated black solid bottom plates using a Multidrop dispenser. After the assay plates were incubated at a 37 C/5% CO2 incubator for 5 hours, 23 nL of compounds dissolved in DMSO, positive and negative controls was transferred to the assay plate by a pintool work station. The plates were incubated at 37 C for 40 hours. The fluorescence intensity were measured at 0h, 8h, 16h, 24h, 32h and 40h time points using ViewLux plate reader during compound treatment.
# Potency is read from the fitted curve at half-maximal effect.
row,Compound,Potency
1,COCCOCCOC,inactive
2,c1ccc2[nH]c(-c3cscn3)nc2c1,inactive
3,N[C@@H](Cc1c[nH]c2ccccc12)C(=O)O,inactive
4,Nc1cccc(N)c1,inactive
5,COC(=O)c1ccc(C=O)cc1,inactive
6,COc1ccccc1NC(=O)CC(C)=O,inactive
7,CC(=O)OC/C=C(C)/C=C/C=C(C)/C=C/C1=C(C)CCCC1(C)C,inactive
8,COc1cc2c(c(OC)c1OC)-c1ccc(OC)c(=O)cc1[C@@H](NC(C)=O)CC2,54.3 µM (active) and inactive
9,CCc1cc(C(N)=S)ccn1,inactive
10,NC(=O)OCC(COC(N)=O)c1ccccc1,inactive
11,CN/C(=C\[N+](=O)[O-])NCCSCc1ccc(CN(C)C)o1,inactive
12,NC(=O)c1ccc([N+](=O)[O-])cc1Cl,inactive
13,NC(=O)N/N=C/c1ccc([N+](=O)[O-])o1,inactive
14,CCCCCCCCOc1ccc(C(=O)c2ccccc2)c(O)c1,inactive
15,C/C=C/c1ccc(O)c(OC)c1,inactive
16,Cn1cnc2c1c(=O)[nH]c(=O)n2C,inactive
17,Cc1ccc(O)c(-n2nc3ccccc3n2)c1,inactive
18,Cc1c(N(C)CS(=O)(=O)O)c(=O)n(-c2ccccc2)n1C,inactive
19,CCCCCCCC(=O)OCC(O)CO (stereo not given),inactive
20,C1CNCCN1,inactive

row,Compound,Potency
1,O=c1cc[nH]c(=O)[nH]1,inactive
2,CCCCC/C(C=O)=C\c1ccccc1,inactive
3,C=C(C)OC(C)=O,inactive
4,Cc1cccc2ccccc12,inactive
5,C#C[C@]1(O)CC[C@H]2[C@@H]3CCC4=CC(=O)CC[C@@H]4[C@H]3CC[C@@]21CC,inactive and 43.6 µM (active)
6,C[C@]12CC[C@@H]3c4ccc(O)cc4C[C@@H](CCCCCCCCCS(=O)CCCC(F)(F)C(F)(F)F)[C@H]3[C@@H]1CC[C@@H]2O (stereo not given in full),inactive
7,CN(C)C=O,inactive
8,COc1cc(C=O)ccc1O,inactive
9,CC(C)(C)CC(C)(C)c1ccc(O)c(-n2nc3ccccc3n2)c1,inactive
10,NC(N)=NC(N)=NCCc1ccccc1,inactive
11,OC[C@@H](O)[C@@H](O)[C@H](O)[C@H](O)CO,inactive
12,O=C(O)CCCCC1CCSS1 (stereo not given),inactive
13,O=C1CCCCCN1,inactive
14,COc1ccc(O)cc1,inactive
15,O=c1c(-c2ccc(O)cc2)coc2cc(O)cc(O)c12,inactive
16,CC(O)COc1ccccc1 (stereo not given),inactive
17,CCCCOCCOCCSC#N,inactive
18,CCOCCO,inactive
19,CCn1cc(C(=O)O)c(=O)c2ccc(C)nc21,inactive
20,C[C@]12C=CC(=O)C=C1CC[C@@H]1[C@@H]2C(=O)C[C@@]2(C)[C@H]1CC[C@]2(O)C(=O)CO,inactive
